Shown are actives, neighbours in structure and some others; about 1.6% of the full set was active somewhere.
Glyco luc inh: N-linked glycosylation inhibition. D54 ERlucT glycosylation luciferase reporter, 24 h; percent of 100 nM tunicamycin response. reporter increase, % at 12.5 µM. 0.23% of 360,000 active. AID 588692;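 active = mean luciferase reporter signal, scaled so untreated is 0 and the glycosylation-blocking control 100, at or above a set limit in every replicate; inconclusive = mean reaches the limit but not every replicate does; inactive = mean below the limit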;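 also: luciferase carries N-glycosylation sites so blocking glycosylation raises the light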
ABCB6 inh 2: blocks the human ABCB6 transporter; Q9NP58; AID 602162; fluorescence ratio to DMSO, % at 10 µM; 0.19% of 360,000 active; K562-ABCB6 porphyrin accumulation, flow cytometry, 1 h; stronger effect = lower value;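 active = fluorescence ratio to DMSO below 75%, the collection mean minus 3 SD; inconclusive = too few cells collected in the well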;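 also: signal is porphyrin accumulated inside mitochondria; lower ratio means ABCB6 inhibition with less porphyrin fluorescence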
Target sequence (Q9NP58 whole entry, looked up): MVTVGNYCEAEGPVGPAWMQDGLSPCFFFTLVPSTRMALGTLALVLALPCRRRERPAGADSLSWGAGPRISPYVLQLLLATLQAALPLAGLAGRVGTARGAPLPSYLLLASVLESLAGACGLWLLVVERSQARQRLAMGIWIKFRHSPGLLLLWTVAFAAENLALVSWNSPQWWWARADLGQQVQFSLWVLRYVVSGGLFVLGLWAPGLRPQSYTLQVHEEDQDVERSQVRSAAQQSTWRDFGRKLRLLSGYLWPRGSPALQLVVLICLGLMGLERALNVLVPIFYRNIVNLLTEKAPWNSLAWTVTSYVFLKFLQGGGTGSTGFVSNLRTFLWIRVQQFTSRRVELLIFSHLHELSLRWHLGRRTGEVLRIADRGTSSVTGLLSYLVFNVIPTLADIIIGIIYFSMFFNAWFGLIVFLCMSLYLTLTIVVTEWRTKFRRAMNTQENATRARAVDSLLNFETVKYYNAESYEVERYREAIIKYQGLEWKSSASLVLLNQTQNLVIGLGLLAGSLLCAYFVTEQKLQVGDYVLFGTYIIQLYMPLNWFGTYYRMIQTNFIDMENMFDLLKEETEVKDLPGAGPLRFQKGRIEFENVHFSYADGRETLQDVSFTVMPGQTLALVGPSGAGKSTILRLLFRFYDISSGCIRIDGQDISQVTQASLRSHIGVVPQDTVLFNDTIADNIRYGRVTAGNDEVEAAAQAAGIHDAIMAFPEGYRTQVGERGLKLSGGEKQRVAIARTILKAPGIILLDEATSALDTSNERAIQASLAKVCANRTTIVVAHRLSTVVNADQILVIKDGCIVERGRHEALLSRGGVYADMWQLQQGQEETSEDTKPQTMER
RAD54 branch: blocks human RAD54 Holliday junction branch migration | Q92698 | FAM/BHQ fluorescence | inhibition, % at 10.4 µM | 0.14% of 360,000 active | AID 602329;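 active = mean normalized replicate activity at least 40 and at least half of replicates scoring 40 or more; inconclusive = only one of the two criteria met; inactive = mean below 40 and under half of replicates reaching 40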;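 also: inhibitors cause a drop in the FAM fluorescence signal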
Myeloid diff 2: myeloid differentiation induction. calls only at 10 µM. 1% of 360,000 active. ER-HoxA9 myeloid progenitors, lysozyme-GFP differentiation, flow cytometry;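 active = normalized GFP-positive differentiation at or above the plate's own cutoff, the solvent-only control mean plus 3 SD; inconclusive = no clear call, values can overlap the other calls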;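 also: cells exposed to compound for four days before flow analysis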
Vif imaging: HIV Vif inhibition; HEK293T cells, Vif self-association by quenched fluorescence, imaging, 24 h; 0.35% of 340,000 active; AID 602346; inhibition, % at 7.49 µM; in the data active = inhibition above about 50%, passing the limit was not always enough; inconclusive = no clear call, values can overlap the other calls; inactive = below about 31%
Numbers stand for hits; 0 = inactive; ? = inconclusive; - = no result given; + = active, no number.

SMILES	Glyco luc inh	ABCB6 inh 2	RAD54 branch	Myeloid diff 2	Vif imaging
C[C@H]1CN([C@@H](C)CO)C(=O)c2cc(-c3ccc(F)cc3)cnc2O[C@H]1CN(C)CC1CCCCC1	-	-	0	-	-
COc1ccc(NC(=O)C2=CC(c3cccs3)=NS(=O)(=O)N2C)cc1	0	0	0	+	0
O=C(Nc1cccc(-c2cn3cccnc3n2)c1)c1ccc(Br)o1	0	0	0	0	81
CC(C)c1nc(SCC(=O)N2CCCCCC2)c2c(=O)n(C)c(=O)n(C)c2n1	0	0	0	0	0
CN(C)c1ccc(CNC(=O)C2CCN(S(=O)(=O)c3ccc4c(c3)CCCC(=O)N4)CC2)cc1	0	0	0	+	0
O=C(CC1SC2=NCCN2C1=O)Nc1ccc(Br)cc1 (stereo unspecified)	0	0	0	0	53
O=C1CSC(=S)N1/N=C/c1cc(Br)c(O)c(Br)c1	0	0	0	0	70
CCOCc1nnc(NC(=O)c2c(-c3ccccc3)noc2C)s1	0	0	0	-	0
NCCCC(N)(C(=O)O)C(F)F (stereo unspecified)	0	0	0	+	0
O=C(N/N=C/c1cccs1)c1cc(-c2ccncc2)nc2ccccc12	0	0	-	?	117
COc1ccc(CCC(=O)NC(C)C)cc1	0	0	0	+	0
CCCNC(=O)Cn1c(=O)/c(=C\c2ccc(-c3cccc([N+](=O)[O-])c3)o2)s/c1=C\C(=O)C(C)(C)C	0	0	-	+	0
O=C(C[C@@H]1CC[C@@H]2[C@H](COC[C@H](O)CN2Cc2ccccc2)O1)NCc1ccccc1Cl	-	-	0	-	-
COCC#Cc1ccc2c(c1)O[C@H](CN(C)C(=O)Nc1ccccc1F)[C@H](C)CN([C@@H](C)CO)S2(=O)=O	-	-	0	-	-
Cc1nnc2ccc(-c3ccc(NS(=O)(=O)c4ccccc4F)cc3)nn12	0	0	-	0	0
CC1=CC(C)[C@H](/C=N/n2c(=O)[nH]c3c([nH]c4ccc(C)cc43)c2=O)C(C)C1 (stereo partly specified)	60	0	-	0	0
NCCOc1ccccc1OCCN	0	0	0	0	0
O=C(Nc1cccc([N+](=O)[O-])c1)N1CCCc2ccccc21	0	0	0	0	0
CSc1ncccc1C(=O)OCC(=O)NC(C)(C)C	0	0	0	0	51.7
CCOc1ccc2nc(N(CCCN(C)C)C(=O)c3ccc4c(c3)CCCC4)sc2c1	0	0	0	0	0
Cc1ccccc1S(=O)(=O)Cc1ccc(C(=O)NCCN(C)Cc2ccccc2)o1	0	0	-	+	0
Cc1ccc(S(=O)(=O)N(C)C[C@H]2OCCCC[C@H](C)Oc3ccc(NC(=O)c4ccccc4)cc3C(=O)N([C@H](C)CO)C[C@H]2C)cc1	-	-	0	-	-
O=c1nc(Nc2ccc(OCc3ccccc3)cc2)sc2ncccc12	0	0	0	+	0
COc1ccccc1-c1cccc2nccn12	0	0	0	0	67
CCCC(=O)NC1=C(Cl)C(=O)c2ccccc2C1=O	0	0	-	?	97.9
SMILES	Glyco luc inh	ABCB6 inh 2	RAD54 branch	Myeloid diff 2	Vif imaging
CCOc1cc(C)cc2oc(=O)cc(-c3ccccc3)c12	0	0	0	0	0
CC1(C)CC(=O)C=C(c2ccc(Oc3ccccc3)cc2)C1	0	0	0	0	0
CCOC(=O)c1[nH]c(C)c(C(=O)Nc2cc(OC)ccc2OC)c1C	34.6	0	0	-	53.9
O=C1C2C3C=CC(C4CC34)C2C(=O)N1/N=C/c1c[nH]c2ccccc12 (stereo unspecified)	0	0	-	-	91
O=C(C[C@H]1C[C@H]2c3cc(NC(=O)Nc4ccc(F)cc4)ccc3O[C@H]2[C@H](CO)O1)NC1CCCCC1	-	-	0	-	-
O=C(Cc1ccccc1[N+](=O)[O-])NCCC1=CCCCC1	0	0	-	+	0
O=C(Nc1ccc(-c2cn3c(n2)SCC3)cc1)c1ccc2c(c1)OCO2	0	0	0	+	0
CCC(=Nc1ccccc1OC)C1=C(O)CC(c2ccccc2)CC1=O (stereo unspecified)	0	0	0	0	0
Cc1ccc(NC(=O)c2ccc(COc3ccccc3[N+](=O)[O-])o2)nc1	0	0	0	+	0
Cc1ccc(-c2cc(C(F)(F)F)nc(SCC(=O)c3cccc([N+](=O)[O-])c3)n2)cc1	0	0	0	0	0
CC[C@@H]1C(c2ccccc2)=NN(c2ccccc2)[C@H]1C(=O)N1CCOC1=O	0	0	0	+	0
C[C@H]1CCCCO[C@@H](CN(C)C(=O)Nc2ccc(C(F)(F)F)cc2)[C@@H](C)CN([C@@H](C)CO)C(=O)c2cc(NC(=O)Nc3ccc(C(F)(F)F)cc3)ccc2O1	-	-	0	-	-
COc1ccc(/C=C/C(=O)NCCCN2CCCC2)cc1	0	0	0	0	0
O=C(CSc1nnc(Cc2ccccc2)n1-c1cccc(Cl)c1)N1CCOCC1	0	0	0	0	0
CC(C)C1Nc2ccc(C(=O)NCCCN3CCOCC3)cc2NC1=O (stereo unspecified)	0	0	0	0	55
Cc1cccc[n+]1CC(=O)/C=C1\N(C)c2ccccc2C1(C)C	0	0	0	0	0
O=C(O)C[C@@H]1C[C@@H]2c3cc(NC(=O)c4ccc5c(c4)OCO5)ccc3O[C@@H]2[C@H](CO)O1	-	-	0	-	-
COc1ccc(/C=N/NC(=O)c2ccc(COc3ccccc3Cl)o2)c(OC)c1C	43.3	0	0	0	0
Cc1nnc2ccc(-c3ccc(NS(=O)(=O)c4ccc(F)cc4F)cc3)nn12	0	0	0	0	71
O=c1[nH]n2c(=O)c3c([nH]c2c1N=Nc1cccc(Cl)c1)CCCC3	0	0	0	0	0
Cc1cccc(-c2nc(NCCN(C)C)c3ccccc3n2)c1	0	0	0	0	0
C[C@H](NC(=O)C[C@H]1CC[C@@H]2[C@@H](COc3ccc(NS(=O)(=O)c4ccc(Cl)cc4)cc3C(=O)N2C)O1)c1ccccc1	-	-	0	-	-
Cc1cc(/C=C2\NC(=S)N(C)C2=O)ccc1N1CCCC1	0	0	0	+	+
CCCn1nnc(NC(=O)C(c2ccccc2)c2ccccc2)n1	0	0	0	0	50
Cn1nc(C(F)(F)F)c(-c2cccc(C(F)(F)F)c2)c1NC(=O)c1ccco1	0	0	0	0	0
COc1cccc(S(=O)(=O)Nc2ccc3c(c2)[C@H]2C[C@@H](CC(=O)NCC(F)(F)F)O[C@@H](CO)[C@H]2O3)c1	-	-	0	-	-
Cc1cc(C)n(-c2nnc3n2N=C(c2ccccc2)CS3)n1	0	0	0	0	0
Cc1cc(NCC2CCCCC2)nc2ccccc12	0	0	0	+	0
CCC(C(=O)Nc1ccccc1OC)n1c(C(=O)OC)cc2ccsc21 (stereo unspecified)	0	0	0	+	-
O=C1OCc2cc(NC(=O)C3CCCO3)ccc21 (stereo unspecified)	0	0	0	0	0
